Laboratory results as given in the supplement of paper PMC8728848.
The sample as a whole holds a higher share of the strongest signals than the screen did.

What was measured:
Assay in all cases: glycan array binding signal (z-score within array); higher = stronger binding
Settings in all cases: glycan notation: IUPAC condensed, linker removed
Fuc(a1-2)Gal(b1-4)Glc = biological target: Fuc(a1-2)Gal(b1-4)Glc
How it was run: (§1)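 Arrays were curated from the Consortium for Functional Glycomics database, 3228 in total, and kept only where the protein sequence was available. Binding is expressed as a within-array Z-score. This score was averaged across arrays of the same protein sequence at different concentrations or buffers and across linkers, and negative values can be read as non-binding.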

Fuc(a1-2)Gal(b1-4)GlcNAc = biological target: Fuc(a1-2)Gal(b1-4)GlcNAc
How it was run: as §1

[1] = biological target: Fuc(a1-2)Gal(b1-4)GlcNAc(b1-3)GalNAc
How it was run: as §1

[2] = biological target: Fuc(a1-2)Gal(b1-4)GlcNAc(b1-3)[Fuc(a1-3)[Gal(b1-4)]GlcNAc(b1-6)]Gal(b1-4)Glc
How it was run: as §1

[3] = biological target: Fuc(a1-2)Gal(b1-4)[Fuc(a1-3)]GlcNAc(b1-2)[Fuc(a1-2)Gal(b1-4)[Fuc(a1-3)]GlcNAc(b1-4)]Man(a1-3)[Fuc(a1-2)Gal(b1-4)[Fuc(a1-3)]GlcNAc(b1-2)Man(a1-6)]Man(b1-4)GlcNAc(b1-4)GlcNAc
How it was run: as §1

[4] = biological target: Fuc(a1-2)Gal(b1-4)[Fuc(a1-3)]GlcNAc(b1-3)Gal(b1-4)[Fuc(a1-3)]GlcNAc(b1-3)Gal(b1-4)[Fuc(a1-3)]GlcNAc
How it was run: as §1

[5] = biological target: Fuc(a1-2)[Gal(a1-3)]Gal(b1-3)GlcNAc(b1-6)GalNAc
How it was run: as §1

[6] = biological target: Fuc(a1-2)[Gal(a1-3)]Gal(b1-4)GlcNAc(b1-3)[Fuc(a1-2)[Gal(a1-3)]Gal(b1-4)GlcNAc(b1-6)]GalNAc
How it was run: as §1

[7] = biological target: Fuc(a1-2)[GalNAc(a1-3)]Gal(b1-3)GlcNAc
How it was run: as §1

[8] = biological target: Fuc(a1-2)[GalNAc(a1-3)]Gal(b1-4)GlcNAc(b1-2)Man
How it was run: as §1

[9] = biological target: Fuc(a1-2)[GalNAc(a1-3)]Gal(b1-4)[Fuc(a1-3)]GlcNAc(b1-3)GalNAc
How it was run: as §1

[10] = biological target: Fuc(a1-3)[Gal(b1-4)]Glc6S
How it was run: as §1

[11] = biological target: Fuc(a1-3)[Gal(b1-4)]GlcNAc(b1-2)Man
How it was run: as §1

Fuc(a1-4)GlcNAc = biological target: Fuc(a1-4)GlcNAc
How it was run: as §1

Gal(a1-3)Gal(b1-3)GlcNAc = biological target: Gal(a1-3)Gal(b1-3)GlcNAc
How it was run: as §1

[12] = biological target: Gal(b1-4)GlcNAc(b1-2)Man(a1-6)Man(b1-4)GlcNAc(b1-4)GlcNAc
How it was run: as §1

[13] = biological target: Gal(b1-4)GlcNAc(b1-3)Gal(b1-4)GlcNAc(b1-3)[Gal(b1-4)GlcNAc(b1-3)Gal(b1-4)GlcNAc(b1-6)]GalNAc
How it was run: as §1

GalNAc(a1-3)GalNAc = biological target: GalNAc(a1-3)GalNAc
How it was run: as §1

GalNAc(b1-4)GlcNAc = biological target: GalNAc(b1-4)GlcNAc
How it was run: as §1

[14] = biological target: GalNAc(b1-4)GlcNAc(b1-2)Man
How it was run: as §1

GalNAc(b1-4)GlcNAc6S = biological target: GalNAc(b1-4)GlcNAc6S
How it was run: as §1

GalNAc3S(b1-4)GlcNAc3S = biological target: GalNAc3S(b1-4)GlcNAc3S
How it was run: as §1

Glc(b1-4)Glc = biological target: Glc(b1-4)Glc
How it was run: as §1

GlcA(b1-6)Gal = biological target: GlcA(b1-6)Gal
How it was run: as §1

[15] = biological target: GlcNAc(b1-3)Gal(b1-4)GlcNAc(b1-3)Gal(b1-4)GlcNAc(b1-2)[GlcNAc(b1-3)Gal(b1-4)GlcNAc(b1-3)Gal(b1-4)GlcNAc(b1-6)]Man(a1-6)[GlcNAc(b1-3)Gal(b1-4)GlcNAc(b1-3)Gal(b1-4)GlcNAc(b1-2)Man(a1-3)]Man(b1-4)GlcNAc(b1-4)[Fuc(a1-6)]GlcNAc
How it was run: as §1

[16] = biological target: GlcNAc(b1-3)Gal(b1-4)GlcNAc(b1-3)Gal(b1-4)GlcNAc(b1-3)Gal(b1-4)GlcNAc(b1-2)[GlcNAc(b1-3)Gal(b1-4)GlcNAc(b1-3)Gal(b1-4)GlcNAc(b1-3)Gal(b1-4)GlcNAc(b1-6)]Man(a1-6)[GlcNAc(b1-3)Gal(b1-4)GlcNAc(b1-3)Gal(b1-4)GlcNAc(b1-3)Gal(b1-4)GlcNAc(b1-2)Man(a1-3)]Man(b1-4)GlcNAc(b1-4)[Fuc(a1-6)]GlcNAc
How it was run: as §1

[17] = biological target: GlcNAc(b1-3)Gal(b1-4)GlcNAc(b1-3)GalNAc
How it was run: as §1

[18] = biological target: GlcNAc(b1-3)[GlcNAc(b1-4)][GlcNAc(b1-6)]GlcNAc
How it was run: as §1

[19] = biological target: GlcNAc(b1-6)Gal(b1-4)GlcNAc
How it was run: as §1

[20] = biological target: Man(a1-3)[Man(a1-6)]Man(b1-4)GlcNAc(b1-4)[Fuc(a1-6)]GlcNAc
How it was run: as §1

B1: SP16663B-bot-321-25-321 (Bacteroides ovatus) (protein)
chain: DDDDEVTMNSKFYLSTKVFPVDSYEASLSVILKDNSVVVNELQPNYRFVACATERLSKDVKITADSDDNLVSAYNKANDTEYNILPAENYSFTNKTVTIENGESVSGDSIKIELLNVGSLTTEGGYLLPVTISSIEGNNLDALSSNRGVVYLKIQNIHVNVESGQPAEGTLIADRSGWTVKVAPTTRGDAKNLIDGTNSDVARDGGAEYWLTVDIGKVQTLTGIRNKCYASSYSPTAVEVFTSSDGAKWKSIGAVTISKSGTQYIKFSKAVETRYLKYYVKQGPNTVSLTEFDLYAK
- glycan array binding signal (z-score) (Fuc(a1-2)Gal(b1-4)Glc): -0.653
- glycan array binding signal (z-score) (Fuc(a1-2)Gal(b1-4)GlcNAc): -0.156
- glycan array binding signal (z-score) [1]: -0.106
- glycan array binding signal (z-score) [2]: -0.632
- glycan array binding signal (z-score) [3]: -0.394
- glycan array binding signal (z-score) [4]: -0.007
- glycan array binding signal (z-score) [5]: -0.437
- glycan array binding signal (z-score) [6]: 1.9
- glycan array binding signal (z-score) [7]: 0.071
- glycan array binding signal (z-score) [8]: 1.04
- glycan array binding signal (z-score) [9]: 0.604
- glycan array binding signal (z-score) [10]: 1.36
- glycan array binding signal (z-score) [11]: 0.558
- glycan array binding signal (z-score) (Fuc(a1-4)GlcNAc): 21.5
- glycan array binding signal (z-score) (Gal(a1-3)Gal(b1-3)GlcNAc): 0.607
- glycan array binding signal (z-score) [12]: -0.62
- glycan array binding signal (z-score) [13]: 1.04
- glycan array binding signal (z-score) (GalNAc(a1-3)GalNAc): -0.141
- glycan array binding signal (z-score) (GalNAc(b1-4)GlcNAc): 1.29
- glycan array binding signal (z-score) [14]: 1.72
- glycan array binding signal (z-score) (GalNAc(b1-4)GlcNAc6S): -0.779
- glycan array binding signal (z-score) (GalNAc3S(b1-4)GlcNAc3S): -0.087
- glycan array binding signal (z-score) (Glc(b1-4)Glc): 0.122
- glycan array binding signal (z-score) (GlcA(b1-6)Gal): 0.013
- glycan array binding signal (z-score) [15]: 2.65
- glycan array binding signal (z-score) [16]: 1.28
- glycan array binding signal (z-score) [17]: -0.536
- glycan array binding signal (z-score) [18]: -0.112
- glycan array binding signal (z-score) [19]: 1.33
- glycan array binding signal (z-score) [20]: 0.967
